Screening results from PubChem.
An excerpt weighted towards active compounds, which were near 3.8% of everything screened.
ATXN2 expr inh – reduces ATXN2 reporter expression in HEK-293 cells. HEK-293 ATXN2-luciferase reporter, luminescence, 24 h. Potency, µM (top dose mostly 57 µM), for the others: at the highest dose activity change, negative = inhibition, actives largely listed as inhibitors. hit rate 0.72% among 360,000. AID 1745845; also: % is scaled to controls: 0 for no effect and ±100 for the full control effect; nearly all actives have a fitted effect of over 55% in size
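qHTS (up to 57 uM final) was run with 24 h compound exposure of reporter cells at 37 °C. Each well was multiplexed: SteadyGlo luminescence measured ATXN2-luciferase expression after a fluorogenic Gly-Phe-AFC viability readout (25 uM final).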
HepG2 viability – kills HepG2 cells in TGF-b inhibitor counter-screen | HepG2 CAGA-GFP viability, ATP luminescence, 18 h | Potency, µM (top dose mostly 46.1 µM), without a hit: top-dose activity change, negative = cytotoxicity, most hits filed as cytotoxic | hit rate 0.76% among 410,000
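HepG2 CAGA-GFP cells (1000/well, DMEM with 1% FBS) received compound, then TGF-beta at 500 pg/mL final, and were incubated 18 hours at 37 degrees C. Viability was read by CellTiter-Glo luminescence. Media-only wells were set as complete cell-killing and DMSO as no toxicity.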
S2 tox – cell viability loss in ATXN counter-screen; S2 cells (HEK-293 line with an ATXN2-luciferase reporter) viability, CellTiter-Fluor protease fluorescence, 24 h; Potency, µM (top dose mostly 56.7 µM), usual class: cytotoxic; hit rate 0.49% among 400,000; AID 651635; also: nearly all actives have a fitted effect of over 40% in size
TGFb inhibitor – TGF-b pathway inhibition; HepG2 CAGA-GFP TGF-b/SMAD3 reporter, GFP fluorescence, 18 h; TGF-beta stimulated, 500 pg/mL final; Potency, µM (series often up to 46.1 µM), for the others: at the top dose activity, negative = inhibition, actives largely listed as inhibitors; hit rate 1.2% among 410,000; also: % is scaled to controls: 0 for no effect and ±100 for the full control effect; nearly all actives have a fitted effect of over 65% in size
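Inhibition of TGF-beta-driven CAGA-GFP reporter expression in HEPG2 cells is measured by cellular GFP fluorescence after 18 h stimulation with 500 pg/mL recombinant TGF-beta in 1% FBS medium at 37 degrees C.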
Nrf2 block – Nrf2 pathway inhibition | Potency, µM (series often up to 46 µM), for inactives: top-dose activity change, negative = inhibition, usual class: inhibitors | AID 504444 | A549 ARE-Fluc reporter, luciferase luminescence, 18-24 h | hit rate 2.1% among 360,000; also: % is scaled to controls: 0 for no effect and ±100 for the full control effect; nearly all actives have a fitted effect of over 60% in size
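Cells were seeded and rested 2 h, then exposed to compounds for 18-24 h. CellTiter-Fluor was read first as a viability measure. BugLite was added 15 min before the final luminescent read of ARE-luciferase activity in A549 cells.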
A549 viability – kills or reduces viability of A549 cells in Nrf2 counter-screen; hit rate 0.16% among 390,000; AID 504648; A549 ARE-Fluc cells, CellTiter-Fluor viability, 18-24 h; Potency, µM (titrated, usually from 46 µM), inactives show top-dose activity change, negative = cytotoxicity, usual class: inhibitors; also: % is scaled to controls: 0 for no effect and ±100 for the full control effect
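Cytotoxicity counterscreen: CellTiter-Fluor fluorescence was measured in A549 ARE_Fluc cells after 18-24 h of compound exposure in a concentration series. The subsequent BugLite luminescent read reports ARE-luciferase activity.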
* = called active by the depositor; i = inactive; ? = inconclusive; nt = no result shown; ! = a repeat was not active. Calls follow the shape of the dose curve; as a rule, active = well fitted curve in the direction sought with a large enough effect; inconclusive = small, poorly fitted or top-dose-only effect, or another doubt; inactive = no such curve, though single readings can be large; an effect the other way counts as inactive or inconclusive. Potency is read from the fitted curve at half-maximal effect.

SMILES	ATXN2 expr inh	HepG2 viability	S2 tox	TGFb inhibitor	Nrf2 block	A549 viability
CCCCNc1c(-c2ccc(OC)c(SC(C)CC)c2)nc2cc(C)ccn12 (stereo not given)	25µM*	11µM*	32µM*	11µM*	?	?
COc1cc(/C=C2\SC(N)=NC2=O)cc(Cl)c1O	nt	-13%	?	17%	-9%	-19%
CCOc1ccc(CNC(=S)N/N=C/c2ccc(OC)c(OC)c2)cc1	16%	1%	i	?	-16%	-1%
COc1ccc(CNc2ncnc3sccc23)cc1	-34%	-8%	?	0%	10µM*	-1%
CCCc1cc(C(=O)O)c2ccccc2n1	6%	-1%	i	17%	nt	6%
COCc1cc(CN2CCCC2)c(O)c2ncccc12	?	-26%	?	?	?	-2%
CCOc1cc(C)nc(NCCc2ccc(OC)c(OC)c2)n1	-8%	-2%	?	-28%	26µM*	5%
Cc1nc(N2CCC(C)CC2)c2oc3ccccc3c2n1	-27%	-33%	i	-24%	?	-9%
CN(CC(=O)Nc1cccc(S(=O)(=O)N2CCCC2)c1)CC(=O)Nc1ccc(F)c(F)c1F	-11%	0%	i	-2%	?	-24%
COC(=O)c1ccc(-n2c(C)cc(C(=O)COC(=O)C3=COCCO3)c2C)cc1	12%	1%	i	0%	-22%	1%
COc1cc(NC(=O)c2ccc(-c3ccc(F)c(F)c3)c3ccoc23)cc(OC)c1OC	-23%	-60%	?	-4%	nt	nt
CCCCN(CC)CCNC(=O)C1CCN(c2nnc(C)c3c(C)n(-c4ccc(C)cc4)nc23)CC1	nt	-5%	nt	0%	?	23µM*
COc1ccc(CN2CCN(C(=O)c3ccc(S(=O)(=O)N4CCCCCC4)cc3)CC2)cc1F	-37%	-17%	i	?	9.2µM*	-20%
O=C1CSC(=S)N1c1cccnc1	-8%	-36%	i	-4%	15%	2%
Cc1ccccc1N=C1SC(CC(=O)Nc2ccc3ccccc3c2)C(=O)N1Cc1ccccn1 (stereo not given)	?	-26%	?	?	?	-29%
O=C(NCc1nnc(SCC(=O)N2CCOCC2)o1)c1ccccc1	nt	-24%	i	6%	nt	nt
COc1ccc(-c2csc(N3CCN(C(=O)c4ccccc4)CC3)n2)cc1	-21%	-26%	i	-13%	13µM*	-25%
CCOC(=O)c1c(-c2ccccc2)csc1NC(=O)CSc1nnc(C)s1	-18%	0%	i	?	13µM*	-10%
Cc1ccc(C(=O)Oc2coc(CSc3nnc(NC(=O)C4CC4)s3)cc2=O)cc1	6%	-4%	i	?	21µM*	-4%
COc1cccc(C(C)(O)c2nc(-c3csc4ccccc34)cs2)c1 (stereo not given)	6%	-49%	i	18µM*	nt	nt
COc1ccc2nc(SC(C)C(=O)NCC(=O)Nc3ccc(F)c(F)c3F)[nH]c2c1 (stereo not given)	6%	19%	i	0%	-15%	1%
CC(=O)c1sc(NC(=O)CCS(=O)(=O)c2ccccc2)nc1C	?	-78%	?	18µM*	21µM*	?
C[n+]1c(-c2ccccc2)cc2c(=Cc3ccccc3)c3ccccc3n21	9.5µM*	-24%	nt	18µM*	21µM*	?
Clc1cccc(-c2csc(-c3nc(-c4ccc(Br)s4)cs3)n2)c1	4%	-2%	i	10%	9%	0%
CC1CCN(S(=O)(=O)c2ccc3c(c2)C(=NO)c2cc(S(=O)(=O)N4CCC(C)CC4)ccc2-3)CC1	3.5µM*	1.3µM*	3.2µM*	8.9µM*	4.1µM*	5.2µM*
SMILES	ATXN2 expr inh	HepG2 viability	S2 tox	TGFb inhibitor	Nrf2 block	A549 viability
Cc1ccc(S(=O)(=O)N2CCCC2CNC(=O)C(=O)Nc2ccc(F)cc2)cc1 (stereo not given)	0%	-14%	i	-8%	13µM*	-8%
O=C(NCCCN1CCOCC1)c1ccc2c(c1)N(Cc1c(F)cccc1Cl)C(=O)c1ccccc1S2	nt	-34%	?	?	-2%	-6%
C=N[C@H](C(=O)N[C@@H]1C(=O)N2[C@@H]1SC(C)(C)[C@@H]2C(=O)O)c1ccccc1	nt	nt	i	nt	nt	nt
Cc1nc([N+](=O)[O-])c(Br)n1Cc1ccc(Cl)c(Cl)c1	nt	-118%	20µM*	?	16µM*	?
CCN(Cc1ccccc1)C(=O)c1c(C)oc2ncn(C)c(=O)c12	11%	1%	i	3%	1%	-5%
CCC1CC=CC2C1C(=O)N(Cc1ccccc1)C2c1cccc([N+](=O)[O-])c1 (stereo not given)	nt	-78%	nt	10µM*	-12%	?
CCN(C(=O)C1CCCN(c2ncnc3c2nc2n3CCCCC2)C1)c1cccc(Cl)c1 (stereo not given)	?	-48%	?	?	15µM*!	0%
CCOC(=O)c1ccc(NC(=O)CSc2ccc(-c3ccccn3)nn2)cc1	?	-28%	i	-54%	21µM*	-16%
Cc1ccc(NC(=O)C2CCCN(c3ncnc4c3nc3n4CCCCC3)C2)c(Br)c1 (stereo not given)	-4%	0%	i	-4%	19%	5%
CC(C)Cc1ccc(S(=O)(=O)N2CCC(c3ccncc3)CC2)cc1	16µM*	-65%	?	?	nt	-11%
Cc1ccc(C)c(N2CCN(C(=S)Nc3ccc4nc(N5CCN(C)CC5)cc(C)c4c3)CC2)c1	?	10µM*	i	?	-23%	?
Cc1ncc2c(c1CNC(=O)c1ccccc1F)CCN(C(=O)c1[nH]c3ccc(Cl)cc3c1C)C2	nt	nt	i	nt	nt	nt
CCN(CC)S(=O)(=O)c1ccc(C(=O)Nc2nnc(COC)o2)cc1	19%	-4%	i	10%	3%	4%
OC(COCC(F)(F)C(F)(F)C(F)(F)C(F)F)Cn1c2ccc(Cl)cc2c2cc(Cl)ccc21 (stereo not given)	?	-117%	?	10µM*	?	?
Cc1ccc(CNc2cc(-c3nn4c(C)nnc4s3)ccc2C)s1	-8%	-26%	i	32%	16µM*	-13%
O=C(Nc1ccc2c(c1)OCO2)C1Cc2c(-c3ccc4c(c3)OCO4)ccnc2O1 (stereo not given)	?	-42%	?	?	nt	nt
O=c1[nH]c(C2CCN(S(=O)(=O)c3cccc(Cl)c3)CC2)nc2c1nnn2Cc1ccccc1	-10%	-16%	i	?	15µM*	?
